# Rows were chosen to be rich in hits. Some 7.5% of all compounds tested hit in one or more screens of this group.
# FLuc counter: inhibits or activates purified firefly luciferase, miR-21 counter-screen. P08659. purified FLuc, Km substrates, luminescence inhibition. Potency, µM (series often up to 57.5 µM), inactives show at the highest dose activity change, negative = inhibition, actives largely listed as inhibitors. 360,000 compounds, 6.9% hits. AID 588342;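 note: plate controls were vehicle for no effect and reference inhibitor for full effect; nearly all actives have a fitted effect of over 55% in size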
# Target sequence (P08659 whole entry, looked up): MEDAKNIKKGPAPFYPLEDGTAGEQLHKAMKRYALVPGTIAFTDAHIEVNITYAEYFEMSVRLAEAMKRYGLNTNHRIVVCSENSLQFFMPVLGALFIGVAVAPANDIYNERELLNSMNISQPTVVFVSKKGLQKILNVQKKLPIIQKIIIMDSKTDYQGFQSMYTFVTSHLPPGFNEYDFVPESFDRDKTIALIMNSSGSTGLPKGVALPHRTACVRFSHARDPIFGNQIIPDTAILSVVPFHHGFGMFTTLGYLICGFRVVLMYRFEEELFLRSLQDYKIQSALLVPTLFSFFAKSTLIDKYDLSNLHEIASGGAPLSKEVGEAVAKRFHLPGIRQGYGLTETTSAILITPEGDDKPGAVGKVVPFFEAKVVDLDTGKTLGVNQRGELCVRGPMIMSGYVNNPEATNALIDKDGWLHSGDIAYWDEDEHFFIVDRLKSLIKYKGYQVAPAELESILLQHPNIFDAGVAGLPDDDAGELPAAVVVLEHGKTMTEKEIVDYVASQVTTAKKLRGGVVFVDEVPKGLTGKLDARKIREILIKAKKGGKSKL
#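 Biochemical qHTS of compounds, final roughly 60 µM downward over six points, against 10 nM purified firefly luciferase using Km concentrations of substrates (10 uM D-luciferin, 10 uM ATP) in Tris acetate pH 7.5 buffer; luminescence output.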
# KinaseGlo FLuc: Kinase-Glo luciferase inhibition (counter-screen). Q27757. Kinase-Glo luciferase, ATP luminescence, 8 min. Potency, µM (doses to about 38.3 µM), for inactives: at the top dose activity change, negative = inhibition, usual class: inhibitors. 200,000 compounds, 0.28% hits; note: % is set by controls: 0 for no effect and ±100 for the full control effect; nearly all actives have a fitted effect of over 60% in size
#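 Substrate mix (final 50 mM imidazole pH 7.2, 50 mM KCl, 7 mM MgCl2, 10 uM ATP, 0.01% Tween 20, 0.05% BSA) plus pin-tool compound, then Kinase-Glo detection mix; 8 min ambient, luminescence read.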
# NPC1 promoter act: activators of NPC1 promoter; Huh7 NPC1 promoter luciferase reporter, 24 h; Potency, µM (titrated, usually from 9.22 µM), for the others: top-dose activation, hits mostly activators; 320,000 compounds, 2.4% hits; AID 485313; note: % of control where 0% means no effect; nearly all actives have a fitted effect of over 60% in size
#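 Compounds in DMSO were transferred onto Huh7 NPC1-luciferase reporter cells pre-incubated 2 h; after 24 h at 37 °C, Amplite reagent was dispensed and luminescence recorded 10 min later.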
# Rab9 prom act: Rab9 promoter activation; 320,000 compounds, 2.8% hits; Huh7 Rab9 promoter-luciferase reporter, luminescence, 24 h; Potency, µM (highest dose often 9.22 µM), for the others: at the top dose activation, negative = inhibition, actives largely listed as activators; note: % of control where 0% means no effect; nearly all actives have a fitted effect of over 60% in size
#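 Stable Rab9-luc Huh7, 1500 cells/well, 2 h settle; cmpd in DMSO, 24 h, 37 °C/5% CO2; luciferase reagent 10 min RT; luminescence.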
# SMN2 splice up: enhancers of SMN2 splice variant expression; HEK293 SMN2-luciferase splicing reporter, luminescence, 30-36 h; Potency, µM (top dose mostly 46.1 µM), for inactives: at the top dose activity change, positive = activation, usual class: activators; 210,000 compounds, 2.8% hits; note: % of control where 0% means no effect; nearly all actives have a fitted effect of over 55% in size
#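 qHTS luciferase splicing reporter: luminescence rises when SMN2 exon 7 is included in transfected HEK293 cells. Compound exposure lasted 30-36 h at 37C, with 4.5 mM final sodium butyrate as control, followed by a ONE-Glo read.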
# ELG1 genotoxic: inducers of genotoxicity in HEK293T ELG1-luciferase cells | HEK293T ELG1-luciferase reporter, luminescence, 16 h | 330,000 compounds, 1.3% hits | Potency, µM (series often up to 46 µM), inactives show top-dose activity change, positive = activation, usual class: activators; note: % of control where 0% means no effect; nearly all actives have a fitted effect of over 60% in size
#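 HEK293T cells expressing luciferase-tagged ELG1 were treated with compound or DMSO for 16 hr at 37°C. Luciferase activity was then read after 30 min with ONE-Glo at room temperature; rising signal flags genetic stress.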
# * hit, by the source's call; ? = inconclusive; . = no result given; [ ] = dose if it differs, or a comment. Calls come from the whole dose curve; as a rule, active = well fitted curve in the direction sought with a large enough effect; inconclusive = small, poorly fitted or top-dose-only effect, or another doubt; inactive = no such curve, though single readings can be large; an effect the other way counts as inactive or inconclusive. Potency is the fitted concentration of half-maximal effect.
SMILES,FLuc counter,KinaseGlo FLuc,NPC1 promoter act,Rab9 prom act,SMN2 splice up,ELG1 genotoxic
Nc1[nH]nc2c1NN(c1ccc(Cl)cc1Cl)N2,12µM*,-3%,?,30%,?,?
COc1ccc(-c2cn3cccnc3n2)cc1Br,19µM*,-3%,12%,12%,?,?
CCOc1cc(/C=C(\C#N)c2nc3ccccc3[nH]2)ccc1OC(C)C(=O)O (configuration not stated),27µM*,.,1%,-5%[1.84 µM],.,0%
CCCn1c(C)cc(C(=O)CSc2nc3ccccc3c(=O)n2Cc2ccco2)c1C,5.4µM*,-1%,3.2µM*,3.5µM*,?,?
COc1ccc(CCNC(=O)c2sc3cc(C)ccc3c2Cl)cc1,5%,8%,0%,-2%,-23%,0%
COC(=O)C1CCN(c2ccc([N+](=O)[O-])cc2[N+](=O)[O-])CC1,-3%,3%,-4%,0%,.,3%
CSc1ccc(/C=C/c2nc3ccccc3n2S(=O)(=O)c2ccc(Br)cc2)cc1,0.043µM*,.,.,.,0.5µM*,.
Cc1ccc(-c2nn(-c3ccccc3)cc2C(=O)N2CCN(c3ccccn3)CC2)cc1,15µM*,-1%,-6%,7%,3%,-6%
CC1CCCN(C(=O)c2cc3ccc4cccnc4c3[nH]2)C1 (configuration not stated),0.43µM*,.,.,.,.,.
Cc1ccc(-n2c(=O)c3c(c4cc(C)ccc4n3C)n(CC(=O)Nc3c(C)cccc3C)c2=O)cc1,-3%,.,.,.,.,.
Cc1nnc2ccc(-c3ccc(NC(=O)Cc4cccs4)cc3)nn12,-5%,.,-5%,-2%,.,?
Oc1ccccc1/C=C/c1noc(-c2ccccc2O)n1,1.9µM*,-3%,?,14%,?,5.8µM*
CCc1nc(CN2CCCC(C(=O)c3ccc4c5c(cccc35)CC4)C2)c(C)[nH]1 (configuration not stated),4%,-3%,-10%,-9%,.,-2%
Cc1ccc(N=CC2=C(O)CC(c3ccco3)CC2=O)cc1 (configuration not stated),11µM*,-3%,1%,11%,-14%,8%
N/C(=N\OC(=O)c1cc(Cl)ccc1Cl)c1cccnc1,9.5µM*,-5%,14%,?,?,21µM*
Clc1cccc(-n2ncc3c(N4CCCCC4)ncnc32)c1,0.43µM*,.,.,.,.,.
CCOC(=O)c1cc(-c2ccc(OC)cc2)n(CCC(=O)Nc2ccc(OC)cc2OC)c1C,1%,.,.,.,.,.
Cc1ccc(C(=O)OCC(=O)Nc2ccccc2)cc1NC(=O)c1ccco1,-13%,1%,-3%,14%,6%,?
COc1ccc(CN2C(=O)c3ccccc3C(/C=N/OCc3ccc(Cl)cc3)C2=O)cc1 (configuration not stated),21µM*,4%,-4%,-3%,-61%,-8%
CC(=O)c1cnc(Oc2cc(Cl)ccc2Cl)nc1C,0%,.,-6%,-4%,.,5%
CCCOc1ncnc2c1[nH]c1ccccc12,17µM*,-4%,19%,-4%,-60%,0%
O=C1N=C(N2CCCCC2)S/C1=C\c1ccncc1,-9%,.,-4%,-6%,.,-6%
CSc1ccc(CNc2ncc(-c3ccccc3)n2C)cc1,-19%,.,.,.,.,.
COc1ccccc1NC(=O)C(C)Sc1nnc2ccccn12 (configuration not stated),0%,.,0%,-2%,.,4%
Cc1nc(NC(=O)c2csc3ccccc23)sc1C,0.85µM*,-1%,?,1.3µM*,7.9µM*,?
COc1cccc(C(=O)/C=C2\NCCc3cc(OC)c(OC)cc32)c1,?,.,-1%,4%,.,-3%
Cc1ccc2cc(CCNC(=O)c3ccco3)c(=O)[nH]c2c1C,4.3µM*,1%,3.5µM*,1.4µM*,7.1µM*,?
CC(C)CCNC(=O)C1CC(c2cccc(F)c2)=NO1 (configuration not stated),-3%,.,1%,-1%,.,4%
CCc1ccc(NC(=O)c2ccccc2SC)cc1,15µM*,-12%,?,?,?,?

# Screening data as filed in PubChem.
